# High-throughput results (PubChem BioAssay)
# Nrf2 inh: blocks Nrf2 signaling. A549 ARE-Fluc reporter, luciferase luminescence, 18-24 h. Potency, µM (top dose mostly 46 µM), without a hit: at the highest dose activity change, negative = inhibition, actives largely listed as inhibitors. hit rate 2.1% among 360,000; also: % is scaled to controls: 0 for no effect and ±100 for the full control effect; nearly all actives have a fitted effect of over 60% in size
#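 Two sequential reads on A549 ARE_Fluc cells exposed to compound for 18-24 h: a CellTiter-Fluor fluorescence read for viability, then a luciferase luminescence read for Nrf2/ARE activity.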
# Rango-impB inh: prevents formation of the Rango-importin beta complex. Potency, µM (titrated, usually from 92.2 µM), without a hit: top-dose inhibition of complex formation. hit rate 0.031% among 340,000. Rango CFP/YFP FRET sensor + importin beta, 45 min. Q14974; calls by dose curve;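 also: 0% = DMSO wells and 100% = buffer wells lacking importin beta; nearly all actives have a fitted effect of over 15% in size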
#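 Inhibition scored from the CFP 486 nm/YFP 530 nm FRET ratio 45 min after adding 0.125 microM importin beta to 50 nM Rango biosensor preincubated 5 min with compound (room temperature, PBS with DTT, Tween-20, BSA). No-importin wells as positive control.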
# A549 tox: kills or reduces viability of A549 cells in Nrf2 counter-screen; hit rate 0.16% among 390,000; Potency, µM (doses to about 46 µM), without a hit: at the top dose activity change, negative = cytotoxicity, hits mostly inhibitors; A549 ARE-Fluc cells, CellTiter-Fluor viability, 18-24 h; AID 504648; also: % is scaled to controls: 0 for no effect and ±100 for the full control effect
#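 A549 ARE_Fluc cells in 5% FBS OPTI-MEM were exposed to compounds in concentration-response for 18-24 h at 37 deg C. Viability was read by CellTiter-Fluor fluorescence (Ex 405/Em 525) after 30 min, before the luciferase read.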
# Nrf2 activator: activators of Nrf2 (ARE) signaling. AID 624171. AREc32 ARE-luciferase reporter (MCF7-derived line), luminescence, 24 h. Potency, µM (doses to about 46.1 µM), inactives show top-dose activation, actives largely listed as activators. hit rate 0.31% among 410,000; also: % of control where 0% means no effect; nearly all actives have a fitted effect of over 65% in size
#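 Each well held 1000 AREc32 cells, which were incubated with compound for 24 hr at 37 deg C after overnight attachment, and ARE reporter activity was quantified by firefly luciferase luminescence.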
# Rango dissoc inh: prevents RanGTP from dissociating the Rango-importin beta complex. Biochemical FRET Rango-importin beta, RanGTP-induced dissociation. Potency, µM (top dose mostly 46.1 µM), for inactives: top-dose activity change, negative = inhibition. hit rate 0.071% among 340,000; calls by dose curve; also: % of control where 0% means no effect; nearly all actives have a fitted effect of over 45% in size
#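 Rango/importin beta premix (0.1/0.25 uM final), PBS + 1 mM DTT + 0.02% Tween-20 + 0.1% BSA; cpd 5 min RT; FRET pre-read; + RanGTP-RCC1 (0.6 uM Ran, 2 mM GTP, 0.2 uM RCC1); 45 min RT; FRET post-read, ex 430, em 486/530 nm.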
# * hit, by the source's call; ? = inconclusive; . = no result given. Compounds with a hit are over-represented: about 2.3% of the library has one in this group of screens. Unless noted, calls follow the shape of the dose curve; as a rule, active = well fitted curve in the direction sought with a large enough effect; inconclusive = small, poorly fitted or top-dose-only effect, or another doubt; inactive = no such curve, though single readings can be large; an effect the other way counts as inactive or inconclusive. Potency is read from the fitted curve at half-maximal effect.
SMILES,Nrf2 inh,Rango-impB inh,A549 tox,Nrf2 activator,Rango dissoc inh
CONC(=O)C[C@@H](C#N)NC(=O)[C@@H]1CCCN1C(=O)[C@@H](NC(=O)c1ccc(N)c(Cl)c1)C(C)(C)C,2%,.,7%,.,.
Cc1nnc(SCc2nnc(-c3cccs3)o2)n1Cc1ccccc1,6%,-3%,2%,0%,-12%
Cc1cccc(C(=O)Nc2ccnc(-c3cccnc3)n2)c1,?,1%,-2%,0%,8%
O=C(c1ccc(C#Cc2ccccc2)o1)N1CCN(c2ccccn2)CC1,18µM*,1%,?,0%,-5%
CC(C)(C)OC(=O)N1CCC(c2nnc(SCc3ccccc3F)o2)CC1,21µM*,.,?,0%,.
CCC(C)Sc1cc(-c2nc3ccc(C)cn3c2NCc2ccccc2)ccc1OC (centres undefined),21µM*,?,16µM*,-3%,15µM*
COc1ccccc1NC(=O)Cn1nnc(C(=O)Nc2ccccc2Br)c1N,?,.,0%,0%,.
O=C(CCNC(=O)c1ccc([N+](=O)[O-])cc1)Nc1ccc(Cl)c(S(=O)(=O)N2CCOCC2)c1,23µM*,1%,2%,5%,1%
CS(=O)(=O)N1CCc2cc(-c3csc(NC(=O)C(c4ccccc4)c4ccccc4)n3)ccc21,-19%,0%,-6%,1%,0%
CCOc1ccccc1CNC(=O)c1ccc(Cn2c(SCc3ccccc3)nc3cccnc32)cc1,21µM*,.,-16%,6%,.
CCC(C)NC(=O)c1c(N)n(/N=C/c2ccccn2)c2nc3ccccc3nc12 (centres undefined),?,-4%,?,0%,-2%
COc1cc(NC(=O)c2cccs2)c(OC)cc1NC(=O)c1cccs1,-14%,?,-2%,9%,18µM*
Cc1ccc(S(=O)(=O)Cc2ccc(C(=O)N3CCN(c4cccc(Cl)c4)CC3)o2)cc1,?,.,-7%,-1%,.
O=C(CSc1nc(=O)n(Cc2ccco2)c2c1CCC2)NCc1ccccc1Cl,.,.,7%,0%,.
O=C(Nc1ccc(F)cc1)N1CCCN(c2nccc(C(F)(F)F)n2)CC1,12µM*,1%,?,-1%,-2%
CN1/C(=C\C(=O)C[n+]2ccc3ccccc3c2)C(C)(C)c2ccccc21,10µM*,-1%,?,7%,-14%
c1ccc(CN2CCN(c3nc(NCc4ccco4)c4ccccc4n3)CC2)cc1,23µM*,-2%,?,8%,7%
Cc1ccnc(Nc2nc(-c3c(C)nc4sccn34)cs2)c1,21µM*,4%,-12%,0%,0%
O=C(COC(=O)c1cc([N+](=O)[O-])ccc1N1CCOCC1)Nc1cccc(F)c1,?,1%,4.6µM*,1%,6%
Cc1[nH]c2ccccc2c1SCCNC(=O)c1ccc(Br)o1,23µM*,4%,?,4%,2%
CC(C)n1cnc2c(Nc3cccc(Cl)c3)nc(NCCCO)nc21,?,5%,?,-5%,0%
COCc1cc(=O)n2[nH]c(C)c(-c3ccc(Cl)cc3)c2n1,.,.,.,0%,.
CCOc1ccc2nc(NC(=O)C34CC5CC(CC(NC(C)=O)(C5)C3)C4)sc2c1,-30%,-4%,-9%,3%,3%
O=C(NCC(c1cccnc1)N1CCN(c2ccccc2F)CC1)c1cccc(Cl)c1 (centres undefined),21µM*,-1%,-17%,4%,-8%
CN1CC(c2ccccc2)C2(SC(=S)N(Cc3ccco3)C2=O)C12C(=O)Nc1ccccc12 (centres undefined),12µM*,1%,?,3%,7%
COc1ccccc1NC(=O)Cn1c(C)cc(=O)c2cccc(OC)c21,12µM*,4%,-15%,-1%,0%
CCOC(=O)CNC(=O)N1[C@H](c2cccs2)[C@@H](C)C(=O)[C@@H](C)[C@@H]1c1cccs1,?,.,14%,0%,.
Cc1cccc(S(=O)(=O)Nc2nc3ccccc3nc2NCc2ccco2)c1,?,0%,4%,27%,-2%
CCN(CC)CCNC(=O)c1ccc(Sc2ccc(C)cc2)c(NC(C)=O)c1,-2%,?,1%,0%,2%
